Records with an inconclusive call do not appear. Active and inactive are the calls of the source. Calls follow the shape of the dose curve; as a rule, active = well fitted activation curve with a large enough effect; inconclusive = small, poorly fitted or top-dose-only effect; inactive = flat fitted curve, though single readings scatter.
Assay: Extended Characterization of HPGD Inhibitors: PGE2 Assay in A549 Cells
Details: PGE2 HTRF level, 16 h
Excerpt: The central role of HPGD is to inactivate prostaglandins such as prostaglandin E2 (PGE2) or prostaglandin D2 (PGD2). These prostaglandins are involved in a number of processes, including inflammation, differentiation, and cellular signaling, which makes HPGD an important target for pharmacological intervention. A number of prostaglandins of particular biological interest have been identified as substrates of HPGD. […] Over-production of PGE2 has been reported to promote tumor-associated neovascularization, cell proliferation, and tumor growth. […] In this orthogonal assay, we set out to measure if compounds were able to increase PGE2 production NIH Chemical Genomics Center [NCGC] NIH Molecular Libraries Probe Centers Network [MLPCN] MLPCN Grant: MH084681 Assay Submitter (PI): Structural Genomics Consortium
A549 cells, LNCaP cells or media were dispensed in 384-well plates (ProxiPlate-384 Plus, PerkinElmer, Shelton, CT) at 5,000 cells/9.9 uL/well using a CappAero384 multichannel pipette (Odense, Denmark). Separately on the plate, 10 uL of PGE2 calibration standards at a starting assay concentration of 5,000 pg/mL (1:2 dilution, 12-points, n = 1, prepared in media, Cisbio, Bedford, MA) were dispensed. Compounds (100 nL, final concentration range from 41.9 nM to 100 uM) were transferred using an ATS Acoustic Liquid Dispenser (EDC Biosystems, Fremont, CA). After being mixed using an automated liquid handler (CyBio, Jena, Germany), samples were incubated (37 deg C, 5% CO2, under a humidified atmosphere) for 16 hours. PGE2 labeled conjugates were added to each well, first 5 uL of PGE2-d2, followed by 5 uL of anti-PGE2-cryptate, centrifuged (1,500 rpm, 15 sec) and incubated (RT, protected from light) for 5 hours. Time-resolved fluorescence intensity (320 nm excitation, 615 and 665 nm emission) was measured using an Envision plate reader (PerkinElmer). Data was expressed as the ratio of 665 nm/615 nm emissions. Concentration (pg/mL) of samples were calculated from a 4-parameter logistic calibration curves of the PGE2 standards.

| Structure (SMILES) | Potency |
| --- | --- |
| CN1CC[C@@H](c2c(O)cc(O)c3c(=O)cc(-c4ccccc4Cl)oc23)[C@@H](O)C1 | 3.32 µM (active) |
